Assay outcomes (PubChem BioAssay)
Rows were chosen to be rich in hits. Some 1.6% of all compounds tested hit in one or more screens of this group.
KCNQ2 block – inhibitors of rat KCNQ2 potassium channel; CHO-K1 KCNQ2, FluxOR thallium flux, 20 min; active compounds read low; AID 2156; hit rate 1.1% among 310,000; B-score at 10 µM; O88943;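 active means fluorescence ratio B-score at most minus 3 library SDs, with starting brightness B-score within 2 library SDs, cut at about -5.5 in these data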
Target sequence (O88943 whole entry, looked up): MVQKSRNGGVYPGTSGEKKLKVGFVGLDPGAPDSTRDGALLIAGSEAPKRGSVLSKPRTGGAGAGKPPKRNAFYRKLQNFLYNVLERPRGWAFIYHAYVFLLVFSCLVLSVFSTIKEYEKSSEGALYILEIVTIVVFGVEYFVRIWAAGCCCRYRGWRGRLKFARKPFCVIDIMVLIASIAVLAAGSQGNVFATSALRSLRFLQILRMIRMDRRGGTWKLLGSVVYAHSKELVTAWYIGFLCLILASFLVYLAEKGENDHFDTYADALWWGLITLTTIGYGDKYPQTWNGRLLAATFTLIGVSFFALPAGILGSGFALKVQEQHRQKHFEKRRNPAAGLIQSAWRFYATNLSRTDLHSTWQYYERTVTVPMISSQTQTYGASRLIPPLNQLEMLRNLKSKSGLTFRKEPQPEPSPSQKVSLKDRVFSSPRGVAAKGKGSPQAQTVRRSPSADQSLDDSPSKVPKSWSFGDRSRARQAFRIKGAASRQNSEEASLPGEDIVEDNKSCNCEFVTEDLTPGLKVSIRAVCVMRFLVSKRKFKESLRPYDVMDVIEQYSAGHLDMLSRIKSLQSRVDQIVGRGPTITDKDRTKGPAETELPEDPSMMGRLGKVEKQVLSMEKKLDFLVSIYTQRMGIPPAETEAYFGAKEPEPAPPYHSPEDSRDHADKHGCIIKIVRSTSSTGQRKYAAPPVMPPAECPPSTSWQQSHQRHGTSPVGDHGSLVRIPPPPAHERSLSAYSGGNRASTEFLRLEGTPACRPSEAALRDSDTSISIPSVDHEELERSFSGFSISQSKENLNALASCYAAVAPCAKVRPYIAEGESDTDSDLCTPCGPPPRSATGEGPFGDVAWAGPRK
KCNQ2 pot – potentiators of rat KCNQ2 potassium channel | CHO-K1 KCNQ2, FluxOR thallium flux fluorescence; active compounds read high | B-score at 10 µM | hit rate 0.54% among 310,000 | O88943 | AID 2239;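 active means fluorescence ratio B-score at least 3 SD of library B-scores, with initial fluorescence B-score within 3 of them, cut at about 5.3 in these data; same plate scores as AID 2156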;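 further: B-score of peak minus minimum over baseline fluorescence ratio after K+ and Tl+ stimulus; positive B-score means potentiation of KCNQ2 with more thallium influx and brighter signal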
Kir21 conf inh – confirmation of mouse Kir2.1 potassium channel inhibitors; AID 2032; Tl flux remaining, % of negative control (active compounds read low), % at 10 µM; hit rate 41% among 2,300; shares compounds with KCNQ2 pot; Kir2.1-expressing cells, FluxOR thallium flux fluorescence; active compounds read low;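 active means Primary-screen hit whose thallium flux fell at least 3 control SD below untreated wells in both duplicates, with normal baseline fluorescence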;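 further: 0% = blank wells without stimulus and 100% = stimulated no-compound controls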
HEK293 ctr – alters thallium flux in parental HEK293 cells, Kir2.1 counter-screen | hit rate 19% among 2,300 | FluxOR signal as % of negative control (100 = no effect), % at 10 µM | FluxOR thallium flux fluorescence; 0% = unstimulated blank wells | AID 2105 | shares compounds with KCNQ2 pot;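 active means dye signal at least 3 control SD above or below untreated wells in both duplicates, raw fluorescence within 3, either direction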;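 further: percent is based on the flux ratio of peak minus minimum fluorescence over baseline F0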
CHO-K1 ctr – counter-screen for KCNQ2 potentiators: effect in parental CHO-K1 cells; FluxOR thallium flux fluorescence; zero = vehicle mean+3SD, 100% = vehicle-minus-blank window; AID 2282; hit rate 43% among 1,200; activity increase over 3SD of controls, % at 10 µM; shares compounds with KCNQ2 pot;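 active means signal rise of at least 3 SD above the untreated control mean, in both duplicate wells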;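 further: counter screen of KCNQ2 potentiator hits so any rise reflects channel-independent effects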
KCNQ1 pot spec – selectivity of KCNQ2 potentiators: effect on human KCNQ1; shares compounds with KCNQ2 pot; CHO KCNQ1 stable, FluxOR thallium flux fluorescence; beyond 3SD, as % of vehicle-control signal; hit rate 28% among 1,200; activation over 3SD threshold, % at 10 µM;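 active means fluorescence ratio rise of at least 3 SD of vehicle wells above their mean, in both replicate wells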;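 further: 0% = vehicle mean plus 3 SD and 100% = vehicle minus unstimulated blank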
KCNQ2 pot confirm – confirmation of rat KCNQ2 potassium channel potentiators | potentiation, less the hit threshold, % at 10 µM | CHO-KCNQ2 cells, FluxOR thallium flux fluorescence | shares compounds with KCNQ2 pot | hit rate 68% among 1,200;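 active means fluorescence ratio rising 3 SD or more over the vehicle control mean in both replicates, plus primary screen hit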;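 further: peak minus minimum thallium fluorescence divided by baseline after K/Tl stimulus; 0% = vehicle mean plus 3 SD and 100% = vehicle minus unstimulated blank difference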
Kir21 spec – tests whether KCNQ2 potentiators also affect mouse Kir2.1; shares compounds with KCNQ2 pot; hit rate 2% among 1,200; HEK293 Kir2.1, FluxOR thallium flux fluorescence; activity over 3SD threshold, % at 10 µM; AID 2345;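 active means fluorescence ratio rise of at least 3 SD above the vehicle-control mean, seen in both replicates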;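 further: 0% = vehicle mean plus 3 SD and 100% = vehicle minus no-stimulus blank window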
KCNQ2 W236L MoA – potentiates the retigabine-insensitive rat KCNQ2 W236L mutant channel. shares compounds with KCNQ2 pot. CHO KCNQ2-W236L, automated patch clamp current. current increase over 3SD of negative controls (%), active compounds read high, % at 25 µM. hit rate 10% among 940. AID 2558;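 active means current increase at least 3 SD of the untreated controls above them in both duplicate recordings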
The depositor's hits bear a star; i = inactive; · = no result shown.

SMILES	KCNQ2 block	KCNQ2 pot	Kir21 conf inh	HEK293 ctr	others
CC(=O)N1CCc2cc(S(=O)(=O)CCC(=O)N3CCN(c4cc(C)ccc4C)CC3)ccc21	i	·	·	·
CCCCCCC/C(C)=N/NC(=O)CC(=O)NCCc1ccccc1	i	5.58*	i	i	CHO-K1 ctr=7.3*;KCNQ1 pot spec=-15.8;KCNQ2 pot confirm=-24.2;Kir21 spec=-36.2
COc1ccc(C(=O)N/C(=C\c2ccco2)C(=O)OCc2ccco2)cc1	i	1.31	·	·
CN1CCN(CCCNC(=O)c2ccc(CSCc3cccc(Cl)c3)o2)CC1	i	1.18	·	·
O=C(CNC(=O)c1ccccc1F)N/N=C/c1cccnc1	i	·	·	·
CCOC(=O)Cn1c(=N)n(CCOc2ccc(OC)cc2)c2ccccc21	i	·	·	·
COCCn1c(CN2CCN(C(c3ccccc3)c3ccccc3)CC2)nc2c1c(=O)n(C)c(=O)n2C	i	5.9*	i	i	CHO-K1 ctr=-2.8;KCNQ1 pot spec=-16.7;KCNQ2 pot confirm=-16.6;Kir21 spec=-23.6
CCOC(=O)C1=C(C)N(c2ccccc2)C(=O)/C1=C\c1cccs1	i	·	·	·
COc1cccc(CN2CCNC(=O)C2CC(=O)NCCN2CCCCC2=O)c1 (centres undefined)	i	·	·	·
COCCCNC(=O)CNC(=O)c1nn(-c2ccc(OC)c(Cl)c2)c(=O)c2ccccc12	i	0.94	·	·
CCc1ccc(NC(=O)Cc2ccc(NC3=NC4CS(=O)(=O)CC4S3)cc2)cc1 (centres undefined)	i	·	·	·
S=c1[nH]nc(-c2ccco2)n1/N=C/C(Cl)=C/c1ccccc1	i	7.22*	i	129.0%*	CHO-K1 ctr=-20.8;KCNQ1 pot spec=-16.2;KCNQ2 pot confirm=-3.2;Kir21 spec=-36.3;KCNQ2 W236L MoA=i
COc1ccc(C(CCNC(C)c2ccccc2)C(C)C)cc1 (centres undefined)	i	0.56	47.5%*	i
COc1ccc(S(=O)(=O)N(CC(=O)NCc2ccncc2)Cc2ccccc2)cc1	i	·	·	·
Cc1cc(=O)oc2cc(OC(=O)c3ccco3)ccc12	i	0.19	i	i
CS(=O)(=O)c1ccc(Cl)c(NC(=O)CSc2nc3ccccc3c(=O)n2Cc2ccco2)c1	i	·	·	·
C/C(=N\Nc1nncc2ccccc12)c1ccc(C(C)(C)C)cc1	i	5.94*	i	i	CHO-K1 ctr=65.2*;KCNQ1 pot spec=-21.4;KCNQ2 pot confirm=-32.9;Kir21 spec=-40.0
O=c1[nH]c2ccsc2c(=O)n1CCO	i	0.33	·	·
CC(C)=C(NC(=O)c1ccccc1)C(=O)NCCc1nc2ccccc2[nH]1	i	1.37	·	·
Cn1cccc1C(=O)N/N=C/c1c(Cl)cccc1Cl	i	2.93	·	·
CCOC(=O)c1nc(C)sc1-c1ccnn1S(=O)(=O)c1ccc(C)cc1	i	0.72	·	·
S=C(NCc1ccc2c(c1)OCO2)NC1CCN(Cc2ccccc2)CC1	i	1.03	39.5%*	125.5%*
O=C(N1CCOCC1)C1(c2ccc(Cl)cc2)CCCC1	i	·	·	·
Clc1ccc(-c2c(C3=NCCCN3)nnn2-c2ccc(Cl)cc2)cc1	i	1.86	·	·
Cc1ccc(Nc2cc(C)nn2-c2nc(C)cc(C)n2)cc1	i	2.04	·	·
CCCCn1c(-c2csc(CCC)c2)n[nH]c1=S	i	9.07*	i	171.5%*	CHO-K1 ctr=-13.7;KCNQ1 pot spec=-14.3;KCNQ2 pot confirm=19.6*;Kir21 spec=-48.7;KCNQ2 W236L MoA=i
O=C(c1ccccc1)N1CCC(CC2CC(c3cccc(Br)c3)=NO2)(C(=O)NCC2CCCCC2)CC1 (centres undefined)	i	·	·	·
C/C=C/c1ccc(OCCCCN(C)Cc2ccccc2)c(OC)c1	i	·	22.5%*	i
CCC(C(=O)NCCCN(CC)Cc1ccccc1)n1nc(C)c2sc3ccccc3c2c1=O (centres undefined)	i	·	47.0%*	64.5%*
CCOC(=O)C1(CCCc2ccccc2)CCN(C(=O)C2=C(C)OCCO2)CC1	i	·	·	·
